Unmarked numbers belong to inactive results. No stated cut-off is given here; in the data, active means inhibition above about 37%; inactive means the rest.

The assay relates to Hepatitis C virus NS3 helicase. The assay can be described thus: HCV NS3 helicase inhibitors, primary screen, biochemical, fluorescence polarization, LOPAC1280 library (AID 687035). Conditions: Purified HCV NS3 helicase, Cy5-dT15 ssDNA binding fluorescence polarization; stronger effect = higher value; concentration not given here.
Regarding `CCNc1nc2c(ncn2[C@H]2C[C@H](O)[C@@H](CO)O2)c(=O)[nH]1`, the inhibition was -2%.
For `CC(=O)O[C@H]1Cc2ccccc2N(C(N)=O)c2ccccc21`, the inhibition was -4%.
Turning to `COc1ccc(-c2cc3ncc(C)n3c(Nc3ncccc3C(N)=O)n2)cc1OC`, the inhibition was -1%.
With `COc1ccc2c(c1)CCC1C2CC[C@@]2(C)C1CC[C@@H]2NCCCCCCN1C(=O)CCC1=O` (some centres not stated) the figure was -3%.
With `O=C(c1ccc(Cl)cc1)N1CCN(c2ccc([N+](=O)[O-])c3ncccc23)CC1` the figure was 0%.
For `Cc1cc(Cn2cnc3c2C[C@@H](C(=O)O)N(C(=O)C(c2ccccc2)c2ccccc2)C3)ccc1N` the value was 0%; for `c1ccc2c(c1)CCC[C@H]2Nc1nc2ccccc2[nH]1`, -3%; for `Clc1ccc(N2CCN(Cc3cc4ccccn4n3)CC2)cc1`, -6%.
For the molecule `Cn1ncc(S(=O)(=O)Cc2ccccc2)c(Br)c1=O`, the inhibition was -3%.
As to `O=c1ccc2c(OCCCCc3ccccc3)c3ccoc3cc2o1`, the inhibition was 0%.
For `O=c1cc(-c2ccccc2F)[nH]c2cc3c(cc12)OCO3` the value was -7%; for `O=C(CCCCCN1CCN(c2ccccc2-c2ccccc2)CC1)NC1CCCc2ccccc21` (configuration not stated), 0%.
For the molecule `COc1cc(C(O)CO)ccc1O` (configuration not stated), the inhibition was -1%.
With `Brc1c(Br)c(Br)c2[nH]cnc2c1Br` the figure was 0%; with `OCC1O[C@H]([S-])[C@@H](O)C(O)[C@@H]1O.[Au+]` (some centres not stated), 36%.
For `Clc1nccc2c1ccc1ccccc12` the value was -2%; for `CN(C)CCCc1cc(C(=O)Nc2ccc(-c3ccncc3)cc2)ccc1O`, -1%.

The values above are taken from PubChem BioAssay.
